Results: PubChem BioAssay (NCATS)
Records with an inconclusive call do not appear. Values without a mark were called inactive. Calls of active or inactive are those of the source. Calls follow the shape of the dose curve; as a rule, active = well fitted curve in the direction sought with a large enough effect; inconclusive = small, poorly fitted or top-dose-only effect, or another doubt; inactive = no such curve, though single readings can be large; an effect the other way counts as inactive or inconclusive.

Key:
[1] = Quantitative High-Throughput drug screen in 47 multiple myeloma cell lines against the NCATS MIPE library collection: KMS12PE_JCRB cell viability assay (AID 1918972); also: nearly all actives have a fitted effect of over 30% in size; also: potency is read from the fitted curve at half-maximal effect;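 as to viability: 100% = DMSO only wells and 0% = wells with media alone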
Outline: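 Viability readout: CellTiter-Glo luminescence following 5 min room-temperature incubation with reagent. Prior exposure: 48 h, 37C, humidified 5% CO2, 500 cells per well.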

[2] = Quantitative High-Throughput drug screen in 47 multiple myeloma cell lines against the NCATS MIPE library collection: MMM1_PLB cell viability assay (AID 1918976); also: potency is read from the fitted curve at half-maximal effect; nearly all actives have a fitted effect of over 35% in size
Outline: (§1)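 Cells were exposed to library compounds for 48 hours, after which ATP was measured by CellTiter-Glo. Signal was taken as median relative luminescence units.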

[3] = Quantitative High-Throughput drug screen in 47 multiple myeloma cell lines against the NCATS MIPE library collection: MM1S_ATCC cell viability assay (AID 1918980); also: potency is read from the fitted curve at half-maximal effect; nearly all actives have a fitted effect of over 45% in size
Outline: as §1

[4] = Quantitative High-Throughput drug screen in 47 multiple myeloma cell lines against the NCATS MIPE library collection: MM1R_ATCC cell viability assay (AID 1918981); also: nearly all actives have a fitted effect of over 35% in size; also: potency is read from the fitted curve at half-maximal effect
Outline: as §1

[5] = Quantitative High-Throughput drug screen in 47 multiple myeloma cell lines against the NCATS MIPE library collection: LP1_DSMZ cell viability assay (AID 1918982); also: nearly all actives have a fitted effect of over 35% in size; also: potency is read from the fitted curve at half-maximal effect
Outline: as §1

[6] = Quantitative High-Throughput drug screen in 47 multiple myeloma cell lines against the NCATS MIPE library collection: KMS28PE_JCRB cell viability assay (AID 1918983); also: nearly all actives have a fitted effect of over 35% in size; also: potency is read from the fitted curve at half-maximal effect
Outline: as §1

[7] = Quantitative High-Throughput drug screen in 47 multiple myeloma cell lines against the NCATS MIPE library collection: L363_DSMZ cell viability assay (AID 1918984); conditions: L363 myeloma viability, CellTiter-Glo ATP luminescence, 48 h; viability (% of control): at 45.8 µM (top of the series); also: nearly all actives have a fitted effect of over 40% in size; also: potency is read from the fitted curve at half-maximal effect
Outline: as §1

[8] = Quantitative High-Throughput drug screen in 47 multiple myeloma cell lines against the NCATS MIPE library collection: OCIMY5_PLB cell viability assay (AID 1918988); also: nearly all actives have a fitted effect of over 65% in size; also: potency is read from the fitted curve at half-maximal effect
Outline: as §1

[9] = Quantitative High-Throughput drug screen in 47 multiple myeloma cell lines against the NCATS MIPE library collection: OPM1_PLB cell viability assay (AID 1918989); also: nearly all actives have a fitted effect of over 40% in size; also: potency is read from the fitted curve at half-maximal effect;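 as to viability (% of control): 100% = DMSO-only wells and 0% = media-only wells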
Outline: as §1

[10] = Quantitative High-Throughput drug screen in 47 multiple myeloma cell lines against the NCATS MIPE library collection: SKMM1_PLB cell viability assay (AID 1919863); conditions: SKMM1 myeloma viability, CellTiter-Glo ATP, 48 h; viability: stronger effect = lower value; also: nearly all actives have a fitted effect of over 35% in size; also: potency is read from the fitted curve at half-maximal effect
Outline: as §1

[11] = Quantitative High-Throughput drug screen in 47 multiple myeloma cell lines against the NCATS MIPE library collection: U266_ATCC cell viability assay (AID 1919864)
Outline: as §1

[12] = Quantitative High-Throughput drug screen in 47 multiple myeloma cell lines against the NCATS MIPE library collection: XG6_PLB cell viability assay (AID 1919865); also: potency is read from the fitted curve at half-maximal effect; nearly all actives have a fitted effect of over 40% in size
Outline: as §1

[13] = Quantitative High-Throughput drug screen in 47 multiple myeloma cell lines against the NCATS MIPE library collection: NCIH929_DSMZ cell viability assay (AID 1918978); also: nearly all actives have a fitted effect of over 35% in size; also: potency is read from the fitted curve at half-maximal effect
Outline: as §1

[14] = Quantitative High-Throughput drug screen in 47 multiple myeloma cell lines against the NCATS MIPE library collection: OCIMY7_PLB cell viability assay (AID 1918987); conditions: OCI-MY7 myeloma viability, CellTiter-Glo ATP, 48 h; viability (% of DMSO): at 45.8 µM (top of the series); also: nearly all actives have a fitted effect of over 65% in size; also: potency is read from the fitted curve at half-maximal effect
Outline: as §1

[15] = Quantitative High-Throughput drug screen in 47 multiple myeloma cell lines against the NCATS MIPE library collection: MOLP8_DSMZ cell viability assay (AID 1918977);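 also: 100% = DMSO-only wells and 0% = media-only wells without cells; nearly all actives have a fitted effect of over 45% in size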
Outline: as §1

[16] = Quantitative High-Throughput drug screen in 47 multiple myeloma cell lines against the NCATS MIPE library collection: OCIMY1_PLB cell viability assay (AID 1918979)
Outline: as §1

[17] = Quantitative High-Throughput drug screen in 47 multiple myeloma cell lines against the NCATS MIPE library collection: KMS34_JCRB cell viability assay (AID 1918985);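 also: 100% = DMSO-only wells and 0% = media-only wells; nearly all actives have a fitted effect of over 40% in size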
Outline: as §1

**Q.** Which Potency [1] does the source give for `O=C(CCCN1CCN(c2ccc(F)cc2)CC1)NC1c2ccccc2CSc2ccccc21` (stereo not given) here?
**A.** Its Potency is 4.18 µM (active).

**Q.** And the Potency [2]?
**A.** Its Potency is 5.9 µM (active).

**Q.** And the Potency [3]?
**A.** The Potency was 10.5 µM (active).

**Q.** And the Potency [4]?
**A.** Its Potency is 18.7 µM (active).

**Q.** And the Potency [5]?
**A.** The Potency was 2.96 µM (active).

**Q.** What about the Potency [6] of the same molecule?
**A.** Its Potency is 11.8 µM (active).

**Q.** And the Potency [7]?
**A.** Its Potency is 4.69 µM (active).

**Q.** What about the Potency [8] of the same molecule?
**A.** The Potency was 16.6 µM (active).

**Q.** What about the Potency [9] of the same molecule?
**A.** The Potency was 10.5 µM (active).

**Q.** What about the Potency [10] of the same molecule?
**A.** The Potency was 5.9 µM (active).

**Q.** And the Potency [11]?
**A.** Its Potency is 20.9 µM (active).

**Q.** What about the Potency [12] of the same molecule?
**A.** The Potency was 14.8 µM (active).

**Q.** With `Cc1ccc(NC(=O)c2ccc(CN3CCN(C)CC3)cc2)cc1Nc1nc(-c2cccnc2)cs1` as the molecule, how does the Potency [1] read?
**A.** Its Potency is 18.7 µM (active).

**Q.** And the Potency [2]?
**A.** The Potency was 18.7 µM (active).

**Q.** And the Potency [13]?
**A.** Its Potency is 23.5 µM (active).

**Q.** And the Potency [4]?
**A.** Its Potency is 20.9 µM (active).

**Q.** And the Potency [6]?
**A.** The Potency was 16.6 µM (active).

**Q.** And the Potency [7]?
**A.** The Potency was 9.35 µM (active).

**Q.** What about the Potency [14] of the same molecule?
**A.** The Potency was 14.8 µM (active).

**Q.** What about the Potency [8] of the same molecule?
**A.** The Potency was 23.5 µM (active).

**Q.** What about the Potency [9] of the same molecule?
**A.** The Potency was 9.35 µM (active).

**Q.** What about the Potency [10] of the same molecule?
**A.** The Potency was 23.5 µM (active).

**Q.** What about the Potency [12] of the same molecule?
**A.** Its Potency is 7.43 µM (active).

**Q.** What does the source list for `OC[C@H]1O[C@@H](OCCc2ccc(O)cc2)[C@H](O)[C@@H](O)[C@H]1O`?
**A.** Potency [1]: inactive; Potency [15]: inactive; Potency [16]: inactive; Potency [3]: 20.9 µM (active); Potency [4]: inactive; Potency [5]: inactive; Potency [7]: inactive; Potency [9]: 29.6 µM (active); Potency [11]: 20.9 µM (active); Potency [12]: 5.9 µM (active)

**Q.** With `COc1cc(F)c(C(C)C)cc1-c1ccc(C(F)(F)F)cc1CN1C(=O)O[C@H](c2cc(C(F)(F)F)cc(C(F)(F)F)c2)[C@@H]1C` as the molecule, how does the Potency [1] read?
**A.** Its Potency is “inactive”.

**Q.** And the Potency [2]?
**A.** The Potency was 1.18 µM (active).

**Q.** What about the Potency [13] of the same molecule?
**A.** Its Potency is “inactive”.

**Q.** And the Potency [16]?
**A.** Its Potency is “inactive”.

**Q.** And the Potency [5]?
**A.** The Potency was 0.662 µM (active).

**Q.** And the Potency [12]?
**A.** The Potency was 20.9 µM (active).

**Q.** What does the source list for `Cn1cc(-c2ccc3nnc(Sc4ccc5ncccc5c4)n3n2)cn1`?
**A.** Potency [1]: 5.26 µM (active); Potency [2]: 16.6 µM (active); Potency [16]: inactive; Potency [3]: 4.18 µM (active); Potency [4]: 23.5 µM (active); Potency [5]: 0.001 µM (active); Potency [14]: inactive; Potency [8]: 13.2 µM (active); Potency [9]: inactive; Potency [12]: 26.4 µM (active)

**Q.** For `CC(C)C[C@@H](N)[C@H](O)C(=O)N[C@H](C(=O)N[C@H](C(=O)N[C@@H](CC(=O)O)C(=O)O)C(C)C)C(C)C`, which Potency [1] is on record?
**A.** The Potency was “inactive”.

**Q.** What about the Potency [2] of the same molecule?
**A.** Its Potency is 1.66 µM (active).

**Q.** And the Potency [16]?
**A.** Its Potency is “inactive”.

**Q.** And the Potency [3]?
**A.** Its Potency is 23.5 µM (active).

**Q.** What about the Potency [5] of the same molecule?
**A.** The Potency was “inactive”.

**Q.** What about the Potency [6] of the same molecule?
**A.** Its Potency is “inactive”.

**Q.** What about the Potency [7] of the same molecule?
**A.** The Potency was “inactive”.

**Q.** What about the Potency [8] of the same molecule?
**A.** The Potency was “inactive”.

**Q.** What about the Potency [9] of the same molecule?
**A.** The Potency was 4.69 µM (active).

**Q.** What about the viability [10] of the same molecule?
**A.** The viability was 122%.

**Q.** And the Potency [12]?
**A.** Its Potency is 7.43 µM (active).

**Q.** For `CCn1c(-c2nonc2N)nc2cncc(CNC3CCNCC3)c21`, which Potency [1] is on record?
**A.** Its Potency is 1.05 µM (active).

**Q.** What about the Potency [2] of the same molecule?
**A.** The Potency was 8.33 µM (active).

**Q.** And the Potency [3]?
**A.** Its Potency is 14.8 µM (active).

**Q.** And the Potency [5]?
**A.** Its Potency is “inactive”.

**Q.** What about the Potency [6] of the same molecule?
**A.** Its Potency is 18.7 µM (active).

**Q.** What about the Potency [8] of the same molecule?
**A.** The Potency was 18.7 µM (active).

**Q.** Which results are given for `CC(C)c1onc(-c2c(Cl)cccc2Cl)c1COc1ccc(C=Cc2cccc(C(=O)O)c2)c(Cl)c1`?
**A.** Potency [1]: inactive; Potency [2]: 20.9 µM (active); Potency [16]: inactive; Potency [3]: 18.7 µM (active); Potency [4]: 0.148 µM (active); Potency [5]: inactive; Potency [17]: inactive; Potency [9]: inactive; viability [10]: 113%
